The panel holds about 79,000 compounds, 15% with a hit somewhere; the sample as a whole holds those more often. Unmarked numbers belong to inactive results. Activity calls are given as the source filed them. Cut-off read from the data, not from the text of the source: active = growth inhibition above about 70%; inactive = the rest.
Experiments:
[1] = NCI Yeast Anticancer Drug Screen. Data for the rad50 strain (AID 155);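 note: 0% = growth of vehicle-only cultures of the same strain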; conditions: S. cerevisiae rad50 strain growth inhibition, hits give high values
Summary of the method: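 Vehicle-treated cultures provide the reference for the growth inhibition reported for compound-exposed, repair-deficient yeast.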

[2] = NCI Yeast Anticancer Drug Screen. Data for the mec2-1 strain (AID 157); conditions: S. cerevisiae mec2-1 strain, hits give high values
Summary of the method: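 Strain: mec2-1 (DNA repair/cell cycle alteration). Compound exposure, then growth measured; inhibition expressed relative to vehicle.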

[3] = NCI Yeast Anticancer Drug Screen. Data for the sgs1 mgt1 strain (AID 161);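 note: 0% = growth of cultures given vehicle only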; conditions: S. cerevisiae sgs1 mgt1 strain, hits give high values
Summary of the method: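 Read-out: growth inhibition vs vehicle controls. Cells: mutant yeast strain deficient in DNA damage repair.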

[4] = NCI Yeast Anticancer Drug Screen. Data for the cln2 rad14 strain (AID 165);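 note: 0% = growth equal to vehicle treated cultures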; conditions: S. cerevisiae cln2 rad14 strain, hits give high values
Summary of the method: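 Compounds are applied to the cln2 rad14 yeast strain, and growth is then compared with that of vehicle-treated cultures to give inhibition.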

[5] = NCI Yeast Anticancer Drug Screen. Data for the bub3 strain (AID 167); conditions: S. cerevisiae bub3 mutant strain, hits give high values
Summary of the method: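 Mutant yeast screening strain plus compound; vehicle-treated cultures serve as the 0% inhibition reference.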

[6] = NCI Yeast Anticancer Drug Screen. Data for the mlh1 rad18 strain (AID 175); conditions: S. cerevisiae mlh1 rad18 strain growth inhibition, hits give high values
Summary of the method: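 Read-out is yeast growth inhibition, calculated against vehicle-only controls. The compound was applied to a strain engineered with DNA damage repair alterations.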

[7] = at 5.0 µM (retest, dose inferred, filed as 0.5)
[8] = at 50.0 µM (retest, dose inferred, filed as 5.0)

SMILES	growth inhibition [1, 7]	growth inhibition [1, 8]	growth inhibition ([1]; at 50.0 µM)	growth inhibition [2, 7]	growth inhibition [2, 8]	growth inhibition ([2]; at 50.0 µM)	growth inhibition [3, 7]	growth inhibition [3, 8]	growth inhibition ([3]; at 50.0 µM)	growth inhibition [4, 7]	growth inhibition [4, 8]	growth inhibition ([4]; at 50.0 µM)	growth inhibition [5, 7]	growth inhibition [5, 8]	growth inhibition ([5]; at 50.0 µM)	growth inhibition [6, 7]	growth inhibition [6, 8]	growth inhibition ([6]; at 50.0 µM)
O=C(Nc1ccc(Cl)cc1)OCCOCCOC(=O)Nc1ccc(Cl)cc1	9%	97% (active)	95.8% (active)	0%	97% (active)	97% (active)	25%	93% (active)	97.9% (active)	6%	97% (active)	98.2% (active)	-7%	97% (active)	98.7% (active)	4%	96% (active)	98% (active)
O=C(CC1(O)C(=O)Nc2c(Cl)cccc21)c1ccc(Cl)cc1 (stereo not given)	9%	45%	18.6%	8%	29%	20.8%	-19%	36%	33.8%	17%	71% (active)	19.4%	10%	72% (active)	19.4%	-7%	54%	28.3%
CC(C)CCCC(O)CNCc1ccccc1 (stereo not given)	9%	27%	-1.95%	17%	38%	11.4%	13%	-11%	28.2%	13%	36%	-18.9%	5%	44%	82% (active)	7%	15%	10.2%
c1ccc(SSc2ccccn2)nc1	17%	99% (active)	96.5% (active)	69%	99% (active)	99.7% (active)	49%	99% (active)	53.1%	0%	99% (active)	99.5% (active)	50%	99% (active)	99.5% (active)	62%	99% (active)	99.5% (active)
CCCC/C=C1\CCC(CN2CCOCC2)C1=O (stereo not given)	56%	100% (active)	90.5% (active)	39%	100% (active)	92.8% (active)	43%	100% (active)	91.4% (active)	44%	98% (active)	90.8% (active)	69%	100% (active)	91.2% (active)	61%	98% (active)	90.7% (active)
CC1(c2cccs2)C(C#N)(C#N)C1(C#N)C#N	17%	42%	92.8% (active)	9%	44%	95.8% (active)	17%	39%	96% (active)	-5%	30%	98.4% (active)	-4%	36%	95.5% (active)	9%	47%	98.5% (active)
CC(C)(C)C1CCC2c3c([nH]c4ccccc34)C3C(=O)N(c4ccc(C(=O)O)cc4)C(=O)C3C2C1 (stereo not given)	98% (active)	98% (active)	96.3% (active)	99% (active)	99% (active)	99.2% (active)	99% (active)	99% (active)	98.5% (active)	89% (active)	98% (active)	99.4% (active)	74% (active)	99% (active)	99.3% (active)	97% (active)	99% (active)	98.8% (active)
O=C(c1ccccc1)c1ccc2cccc(O)c2n1	19%	63%	88.8% (active)	-18%	31%	91.5% (active)	-11%	55%	90.8% (active)	5%	34%	88.8% (active)	-21%	77% (active)	91.7% (active)	-19%	77% (active)	89.4% (active)
Cc1cc(O)c(O)cc1C/C=C/c1ccccc1	-1%	92% (active)	53.2%	1%	97% (active)	26.7%	5%	97% (active)	51.5%	-5%	82% (active)	42.5%	0%	96% (active)	53.2%	-10%	96% (active)	40.6%
CC(=O)OCC1OC(n2c(O)c(N=NC(N)=S)c3ccc([N+](=O)[O-])cc32)C(OC(C)=O)C1OC(C)=O (stereo not given)	12%	95% (active)	96.5% (active)	5%	47%	34.6%	-9%	72% (active)	71.5% (active)	-33%	23%	-1.15%	6%	34%	53.3%	-1%	68%	61.3%
CCCCCNC(=O)c1ccc(Cl)c(Cl)c1	6%	49%	64.8%	5%	45%	28.4%	7%	63%	83.2% (active)	16%	41%	33.5%	10%	59%	64.9%	1%	62%	64.6%
COc1ccc2c(c1)S(=O)(=O)C(c1ccccc1)=CC2=O	81% (active)	99% (active)	99.5% (active)	87% (active)	99% (active)	99.5% (active)	91% (active)	99% (active)	99.2% (active)	66%	99% (active)	97.5% (active)	87% (active)	98% (active)	99.5% (active)	95% (active)	98% (active)	99% (active)
CC12C=CC(=O)C=C1CCC1C3CCC(O)(C(=O)CO)C3(C)CC(O)C12F (stereo not given)	2%	63%	11.4%	4%	65%	25.6%	3%	54%	7.65%	6%	35%	72.8% (active)	6%	82% (active)	0.6%	4%	79% (active)	2.15%
CC1CC(OC(=O)Nc2ccccc2)CC(C)(C)C1 (stereo not given)	-33%	76% (active)	78.8% (active)	9%	74% (active)	80.6% (active)	-6%	87% (active)	91.5% (active)	4%	81% (active)	66.8%	10%	83% (active)	90.3% (active)	4%	87% (active)	85.6% (active)
CCOc1ccc(N=NS(=O)(=O)O)cc1	-8%	14%	61.1%	-11%	-23%	-5.45%	-12%	-24%	-6.5%	-29%	-88%	15%	-7%	-13%	-23.1%	-2%	-5%	9.4%
O=S(=O)(c1ccc2c(c1)CCCN2)N1CCC[C@H]2CCCC[C@@H]21	7%	94% (active)	95.3% (active)	-2%	96% (active)	96.8% (active)	0%	95% (active)	97.1% (active)	32%	94% (active)	95.5% (active)	14%	96% (active)	98.2% (active)	11%	93% (active)	95% (active)
CCOC(=O)C(CC(=O)O)=C(c1ccccc1)c1ccccc1	-10%	-7%	17.5%	-5%	-8%	18.5%	3%	14%	7.9%	-31%	4%	79.7% (active)	11%	0%	25.1%	-10%	7%	-7.95%
CCN(CC)CC(O)c1ccc2cc(Cl)c3ccccc3c2c1 (stereo not given)	15%	99% (active)	99.5% (active)	4%	99% (active)	99.5% (active)	25%	99% (active)	99.6% (active)	8%	99% (active)	99.3% (active)	16%	98% (active)	99.5% (active)	29%	99% (active)	99.6% (active)
CN(C)CCOC(=O)C1(CCC2CCCCC2)CCCCC1	0%	80% (active)	96.9% (active)	-1%	17%	30.9%	-2%	57%	60.5%	-3%	37%	18.7%	1%	32%	85% (active)	-2%	77% (active)	93.3% (active)
Cc1cc(N(CCC#N)CCC#N)ccc1/C(Sc1ccccc1)=C(\NC(=O)/C=C/c1ccccc1)C(=O)Sc1ccccc1	28%	28%	86.6% (active)	21%	21%	90% (active)	25%	25%	90.9% (active)	17%	17%	64.5%	21%	21%	87.2% (active)	24%	24%	75.1% (active)
